Compound activity: PubChem BioAssay, National Center for Advancing Translational Sciences (NCATS)
TDP-43 yeast inh: rescues yeast growth from TDP-43 toxicity; TDP-43 expressing yeast growth rescue, BacTiter-Glo, 24 h; Potency, µM (titrated, usually from 46.1 µM), inactives show at the highest dose growth rescue (activation), hits mostly activators; 410,000 compounds, 1.8% hits; AID 652104; further: % of control where 0% means no effect; nearly all actives have a fitted effect of over 50% in size
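Growth rescue of TDP-43-toxic yeast measured as ATP luminescence (BacTiter-Glo). Cells grown to mid-log in raffinose, induced in galactose at OD600=0.02, exposed to compound 24 hr at 30 deg C.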
aSyn rescue: alpha-synuclein toxicity inhibition in yeast; Yeast expressing alpha-synuclein, growth rescue, BacTiter-Glo, 24 h; Potency, µM (doses to about 46.1 µM), for inactives: top-dose growth rescue (activation), usual class: activators; 370,000 compounds, 0.14% hits; further: % of control where 0% means no effect; nearly all actives have a fitted effect of over 65% in size
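Galactose-induced alpha-syn yeast (OD600=0.02, raffinose-pregrown) + pinned cpd, 24 hr, 30 deg C; growth by BacTiter-Glo luminescence. Growth restoration scores as activation.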
FUS suppressor: rescues growth of FUS-expressing yeast; S. cerevisiae FUS-expressing, growth rescue, OD600, 24 h; Potency, µM (highest dose often 76.6 µM), usual class: activators; 390,000 compounds, 0.24% hits;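 further: plate controls were DMSO vehicle for no effect and reference control for full effect; nearly all actives have a fitted effect of over 55% in size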
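Yeast expressing FUS under galactose induction, OD 0.005 in 2% galactose medium; compounds in a dilution series, 24 h at 30C. Growth rescue by absorbance at 600 nm; CP55940 positive control, DMSO negative.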
Mito fusion yeast: blocks mitochondrial division or promotes mitochondrial fusion; AID 485298; Potency, µM (series often up to 46.1 µM), inactives show top-dose growth rescue (activation), hits mostly activators; 320,000 compounds, 0.23% hits; S. cerevisiae fusion-defective mutant growth rescue, CellTiterGlo 48 h; further: % of control where 0% means no effect; nearly all actives have a fitted effect of over 45% in size
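Luminescent cell viability in 1536-well qHTS format served as the measure of rescued growth in ts fusion-mutant S. cerevisiae cultured on non-fermentable YPEG for 48 hours at 37C.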
Abeta rescue: A-beta toxicity reversal in yeast; yeast expressing A-beta42, growth rescue, OD600, 48 h; response scale: 0% DMSO, 100% iron-clioquinol control; 410,000 compounds, 0.063% hits; Potency, µM (series often up to 46.1 µM), most hits filed as activators; further: nearly all actives have a fitted effect of over 55% in size
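Growth rescue measured by 600 nm absorbance after 48 h yeast culture at 30 C with compound. Values normalized between DMSO and an equimolar ferric chloride plus clioquinol control.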
Active calls of the source: *; i = inactive; ? = inconclusive; . = no result shown; [ ] = another dose, or the depositor's remark. Most compounds without a hit are left out; they make up all but 2.2% or so of the library. The call rests on the fitted dose curve; in most records, active means well fitted curve in the direction sought with a large enough effect; inconclusive means small, poorly fitted or top-dose-only effect, or another doubt; inactive means no such curve, though single readings can be large; an effect the other way counts as inactive or inconclusive. Potency means the concentration at half of the fitted maximal effect.

SMILES	TDP-43 yeast inh	aSyn rescue	FUS suppressor	Mito fusion yeast	Abeta rescue
O=[N+]([O-])c1nn(-c2ccc(Cl)cc2)n(O)c1=NCc1ccccc1Cl	?	25%	i	-4%	i
CN1CCN(C(=O)c2cc3c(=O)n4ccccc4nc3s2)CC1	-11%	1%	i	-2%	i
O=C1Cc2ccccc2C(=O)N1CCc1ccccc1	13µM*	2%	i	-1%	i
CCOC(=O)N1CCC(N2C(=O)c3ccccc3C2Nc2ccccc2C)CC1 (stereo not drawn)	10%	3%	i	3%	i
Cc1nc(CC(=O)Nc2cc(Cl)ccc2C)cs1	?	.	i	.	i
S=c1nc(C2CCCCC2)n(-c2ccccc2)[nH]1	3%	-4%	i	9%	13µM*
Cc1nc([N+](=O)[O-])c(Br)n1CC(=O)c1ccc2ccccc2c1	16µM*	1%	14µM*	-4%	i
COc1ccc(S(=O)(=O)Oc2ccc3cccc(N)c3c2)cc1	16µM*	?	i	.	?
Cc1cc(C(=O)OCn2nnc3ccccc3c2=O)c(C)o1	14µM*	21%	i	6%	?
Cc1ccc(Sc2c(O)c3ccccc3n(C)c2=O)cc1	3.2µM*	7%	i	14µM*	?
O=C(NCCOCCn1c(=O)oc2ccccc21)Nc1ccc(F)cc1F	20%	.	i	.	i
CC(=O)Oc1cc2c(c3ccccc13)CCC2=O	?	25%	i	.	i
CCCCNc1c(-c2ccc(OC)c(Sc3ccc(OC)cc3)c2)nc2cnccn12	32µM*	16%	?	.	i
CC(=O)/C=C\c1ccc(OC(=O)c2cccnc2)cc1	20µM*	9%	i	0%	i
O=C(Nc1ccccc1)C(Cl)C(=O)c1ccccc1 (stereo not drawn)	-93%	-69%	i	-2%	i
Cc1ccc(NC(=O)CSc2nnc(-c3ccco3)c(-c3ccco3)n2)cc1	-3%	8%	?	2%	i
CC(C)(C)c1ccc(C(=O)NCC(c2cccs2)S(=O)(=O)c2ccc(F)cc2)cc1 (stereo not drawn)	?	.	35µM*	.	i
COc1ccccc1C(=O)NC1(C(F)(F)F)C(=O)Nc2c1c(=O)[nH]c(=O)n2-c1ccccc1 (stereo not drawn)	10%	.	i	.	i
Cc1cc(OCc2cc(C(=O)NC(C)c3cnn(C)c3)no2)cc(C)c1Cl (stereo not drawn)	32µM*	?	i	.	i
COCc1cc(C)nc2sc(C(=O)N3CCN(c4ccccc4)CC3)c(N)c12	20µM*	2%	i	6%	i
CCOC(=O)Cn1nc(/C=C/c2ccc(C)cc2)ccc1=O	?	-11%	i	-1%	i[9.22 µM]
COc1cccc(NC(=O)C(C)n2c(=O)cc(C(F)(F)F)c3c(C)nn(C)c32)c1 (stereo not drawn)	9%	.	i	.	i
Cc1ccc(S(=O)(=O)Nc2cccc(-c3ccc(N4CCCCCC4)nn3)c2)cc1C	-3%	0%	22µM*	0%	.
Cc1cc(NC(=O)CSc2nnc(-c3ccco3)n2C)no1	7%	0%	i	0%	i
Cc1[nH]c2ccccc2c1SCCNC(=O)c1ccccc1F	14µM*	.	i	.	14µM*
SMILES	TDP-43 yeast inh	aSyn rescue	FUS suppressor	Mito fusion yeast	Abeta rescue
O=C(CCl)Nc1ccccc1Sc1ccccc1	?	-1%	i	-5%	i
Cc1cccc(C)c1NC(=O)c1ccc2nc(CCc3ccccc3)oc2c1	13µM*	.	i	.	i
COc1ccc(NC(=O)NCc2cccn2C)c(OC)c1	-3%	-2%	28µM*	-4%	i
COc1ccc(CN(C)C(=O)CNC(=O)c2ccc3ccccc3c2)c(OC)c1	22%	0%	i	10%	i
Cc1ccc(C)c(Sc2ccc(NC(=O)CCl)cc2)c1	8.9µM*	17%	i	6%	i
Fc1ccc(-c2noc3ncnc(N4CCN(c5ccccc5)CC4)c23)cc1	25µM*	-8%	i	.	i
CC(C)(C)C(=O)Nc1ccccc1C(=O)Nc1cc(Cl)ccc1Cl	22µM*	-1%	i	7%	i
O=C(O)c1ccccc1-n1c2ccccc2c2ccccc21	20µM*	?	i	18%	i
Cc1cc(C)cc(NC(=O)CSc2nnc(-c3ccccc3)n2N)c1	-15%	-3%	i	0.63µM*	i
O=C(CSc1nnc(CNc2ccc(Cl)cc2)o1)Nc1nc2c(s1)CCCC2	19%	-5%	35µM*	0%	i
CC1=CC2=NC(=O)/C(=C\c3cccn3CCOc3cc(C)cc(C)c3)C(=N)N2O1	?	9%	i	20µM*	i
CCOC(=O)c1ccc(NC(=O)COCc2cc(-c3ccc4c(c3)OCO4)on2)cc1	24%	.	i	.	i
Cc1ccc(NC(=S)N2CCC(c3ccc(C)cc3)C2)cc1 (stereo not drawn)	18µM*	-12%	i	-2%	?
Cn1/c(=N/N=C/c2ccc([N+](=O)[O-])cc2)sc2ccccc21	.	.	.	7%	.
CN(C)c1ccc(N=Nc2ccc(/C=C/c3ccnc4ccccc34)cc2)cc1	.	26%	.	.	.
COc1cc(/C=C/c2ccc(O)cc2)cc(OC)c1	28µM*	-19%	i	7%	i
Cc1nn(-c2ccccc2C(=O)O)c(=O)c2ccccc12	-21%	10%	i	-1%	i
CCSc1ccccc1C(=O)N1CCN(c2nc3ccccc3s2)CC1	18µM*	.	i	.	i
CCCn1c(-c2cccc(Br)c2)nc2ccccc21	26%	.	i	.	i
COc1ccc(OC)c(-c2nnc3n2N=C(c2ccc(OC)c(OCC4CC4)c2)CS3)c1	.	.	28µM*	.	i
CCOC(=O)c1oc2ccc(S(=O)(=O)n3nc(-c4ccc(OC)cc4)cc3N)cc2c1C	17%	1%	i	13µM*	i
CCOc1cc(S(=O)(=O)N2CCCC2)c(C)cc1C	-7%	1%	i	5%	i
O=C(Nc1ccc2oc(-c3cc(Br)ccc3Cl)nc2c1)c1cc2ccccc2o1	-10%	.	i	.	i
O=C(c1ccco1)N1CCN(C(=O)c2cc(-c3ccccc3)nc3ccccc23)CC1	-3%	-2%	i	1%	i
Cc1ccc(Cl)cc1-n1ncc2c(NCCC3=CCCCC3)ncnc21	35µM*	.	?	.	i
COCCNc1nc(Oc2cccc(F)c2)c2sccc2n1	?	-3%	i	.	i
COC(=O)c1cccc(CN2C(=O)C(C)Oc3ccc(C)cc32)c1 (stereo not drawn)	18µM*	21%	i	.	i
